# HT1080 IDH1KD tx = qHTS for induction of synthetic lethality in tumor cells producing 2HG: qHTS for the HT-1080-IDH1KD cell line. HT-1080 IDH1 knockdown viability, ATP luminescence, 48 h. Potency, µM (series often up to 46.1 µM), inactives show at the highest dose activity, negative = toxicity, hits mostly cytotoxic. actives 2% (n = 360,000);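 further: 0% = DMSO wells and -100% = cell-free medium wells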
#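 CellTiter-Glo luminescence after 48 h compound exposure at 37 degrees C of IDH1-knockdown HT-1080 cells in 5% FBS RPMI. %Activity scaled between DMSO wells and cell-free media wells, with curves fitted and assigned curve classes.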
# KB-V1 cytotox = qHTS assay for MDR1-selective chemotherapeutics: Primary screen using the drug-selected MDR subline cells KB-V1. KB-V1 MDR cells viability, CellTiter-Glo, 72 h. actives 3.4% (n = 400,000). Potency, µM (top dose mostly 46.1 µM), most hits filed as cytotoxic; further: on the % scale 0 is the no-effect control and ±100 the full control effect; nearly all actives have a fitted effect of over 60% in size
#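 In this primary screen, KB-V1 cells overexpressing P-gp are incubated with library compounds (lowest to highest concentration) for 72 h at 37 degrees C before a luminescent ATP viability read.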
# TGFb inhibitor = qHTS for Inhibitors of TGF-b; HepG2 CAGA-GFP TGF-b/SMAD3 reporter, GFP fluorescence, 18 h; TGF-beta stimulated, 500 pg/mL final; Potency, µM (series often up to 46.1 µM), inactives show at the highest dose activity, negative = inhibition, usual class: inhibitors; actives 1.2% (n = 410,000); AID 588855, 2011; further: on the % scale 0 is the no-effect control and ±100 the full control effect; nearly all actives have a fitted effect of over 65% in size
#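 First, reporter cells (HEPG2 CAGA-GFP) rested 2 h at 37 degrees C. Next, compounds were pinned in and TGF-beta added to 500 pg/mL final. After 18 h, GFP was imaged per cell and summed per well.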
# HT1080NT lethal = qHTS for induction of synthetic lethality in tumor cells producing 2HG: qHTS for the HT-1080-NT fibrosarcoma cell line | Potency, µM (top dose mostly 46.1 µM), inactives show top-dose activity, negative = less viability, hits mostly cytotoxic | HT-1080-NT fibrosarcoma viability, CellTiter-Glo ATP luminescence, 48 h | actives 1.6% (n = 360,000);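 further: NT is the 2HG producing partner of a matched IDH1 knockdown line; 0% = DMSO-treated cells and -100% = media-only wells without cells; nearly all actives have a fitted effect of over 55% in size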
#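 Toxicity toward the 2HG-producing NT line was scored as %Activity, normalised to DMSO and no-cell wells, from CellTiter-Glo luminescence after 48 hours' treatment.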
# HepG2 viability = qHTS for Inhibitors of TGF-b: Cytotox Counterscreen. actives 0.76% (n = 410,000). Potency, µM (titrated, usually from 46.1 µM), for inactives: at the highest dose activity change, negative = cytotoxicity, most hits filed as cytotoxic. AID 588856, 2011. HepG2 CAGA-GFP viability, ATP luminescence, 18 h
#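 HepG2 CAGA-GFP cells (1000/well, DMEM with 1% FBS) received compound, then TGF-beta at 500 pg/mL final, and were incubated 18 hours at 37 degrees C. Viability was read by CellTiter-Glo luminescence. Media-only wells were set as complete cell-killing and DMSO as no toxicity.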
# KB-3-1 cytotox = qHTS assay for MDR1-selective chemotherapeutics: Primary screen using the parental adenocarcinoma cell KB-3-1 | KB-3-1 viability, CellTiter-Glo ATP luminescence, 72 h | Potency, µM (series often up to 46.1 µM), hits mostly cytotoxic | actives 1.4% (n = 400,000); further: on the % scale 0 is the no-effect control and ±100 the full control effect; nearly all actives have a fitted effect of over 60% in size
#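 72 h, 37 °C compound treatment of KB-3-1 parental cells; CellTiter-Glo added, 10 min, luminescence read. Data corrected against DMSO-only plates and normalized before curve fitting.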
# Active calls of the source: *; i = inactive; ? = inconclusive; / = no result given. Most compounds without a hit are left out; they make up all but 6.6% or so of the library. The call rests on the fitted dose curve; in most records, active means well fitted curve in the direction sought with a large enough effect; inconclusive means small, poorly fitted or top-dose-only effect, or another doubt; inactive means no such curve, though single readings can be large; an effect the other way counts as inactive or inconclusive. Potency means the concentration at half of the fitted maximal effect.
SMILES,HT1080 IDH1KD tx,KB-V1 cytotox,TGFb inhibitor,HT1080NT lethal,HepG2 viability,KB-3-1 cytotox
CCOC(=O)CC(S(=O)(=O)c1ccccc1)S(=O)(=O)c1ccccc1,20.6µM*,i,?,?,-98.8%,?
CC(=O)c1c(C)[nH]c(C(=O)OCCOc2ccccc2)c1C,?,6.51µM*,?,0.7%,-4.1%,?
C=CCOc1ccc(C=CC(=O)c2c(O)c(OC)c(OC)c(OC)c2OC)cc1,-18.5%,5.8µM*,-12.1%,-16.6%,-27.9%,?
CCCN1C(=O)c2[nH]nc(-c3ccccc3O)c2C1c1ccc(OCc2ccccc2)c(OC)c1 (stereo not drawn),/,?,12.6µM*,/,-42.0%,20.6µM*
Cc1ccc(OCCCN2CCC(C(O)(c3ccccc3)c3ccccc3)CC2)cc1,18.4µM*,20.6µM*,/,?,/,?
CCOc1ccc(NC(=S)NC23CC4CC(CC(C4)C2)C3)cc1,0.4%,i,7.9%,1.0%,1.5%,i
COc1ccccc1NC(=O)CSc1ncc2c(n1)-c1cc(Cl)ccc1N(Cc1ccccc1)S2(=O)=O,/,i,-0.6%,/,-5.3%,i
CCCCC(Sc1nc2cc3c(cc2c(=O)n1CCCC(=O)NCc1ccc(OC)cc1)OCO3)C(=O)OCC (stereo not drawn),/,/,-0.6%,/,2.8%,/
CCn1c(NCc2ccccc2NS(=O)(=O)c2ccc(C)cc2)nc2ccccc21,-30.0%,?,-23.1%,-25.3%,-0.4%,?
COC(=O)C1=C(N)Oc2cc(N(C)C)ccc2C1c1ccccc1OC (stereo not drawn),4.11µM*,?,-23.1%,?,-19.6%,i
Cc1cc(C)c(OCCCCNCc2ccccc2)c(Cl)c1,12.6µM*,8.2µM*,?,15.8µM*,11.2µM*,?
CCCc1cc(C(=O)O)c2ccccc2n1,3.6%,i,17.4%,1.5%,-1.3%,i
CN1CCN(C(=O)c2ccc3c(=O)n(Cc4ccc5c(c4)OCO5)c(=S)[nH]c3c2)CC1,1.7%,/,/,-11.9%,/,/
Cc1cccc(C)c1NC(=O)c1cc2c(=O)c3ccccc3oc2nc1C(F)(F)F,-18.3%,2.06µM*,-1.8%,-12.2%,-0.2%,i
CC[n+]1c(/C=C2\Sc3ccccc3N2C)ccc2cccc(C)c21,10.3µM*,16.4µM*,33.2%,13µM*,-41.5%,0.461µM*
O=C(NCc1ccco1)c1c[nH]c2ccc(S(=O)(=O)Nc3ccc(F)cc3F)cc2c1=O,/,i,4.3%,/,-29.6%,i
COc1cc(NC(=O)Cc2nn(C)c(=O)c3ccccc23)cc(OC)c1OC,7.7%,14.6µM*,6.7%,-11.7%,-19.7%,i
COCCNC(=O)C(C#N)c1nc2ccccc2nc1N1CCCCCC1 (stereo not drawn),-6.6%,4.11µM*,0.0%,8.8%,4.7%,i
Cc1cn2c(=O)cc(COc3ccc(NC(=O)c4ccc(C(C)(C)C)cc4)cc3)nc2s1,/,i,-8.2%,/,-11.0%,i
CCOc1ccccc1NC(=O)c1nnn(CC(=O)Nc2ccccc2CC)c1N,/,i,?,/,-3.1%,i
COc1ccc2nc3sc(C(=O)Nc4cc(Cl)c(OC)cc4OC)cc3cc2c1,/,i,-24.6%,/,-0.5%,i
c1ccc(-c2nc3ccccc3[nH]2)cc1,-8.4%,i,-6.3%,-16.0%,-19.8%,i
CSc1nc2ccccc2cc1/C=C(\C#N)c1cccc(C)c1,5.17µM*,14.6µM*,0.0%,?,-12.6%,14.6µM*
O=C(N/N=C/c1ccc([N+](=O)[O-])o1)c1ccc2c(c1)OCO2,?,?,15.8µM*,?,11.2µM*,?
O=C(C1CCCN(S(=O)(=O)c2cccnc2)C1)N1CCN(c2ccccn2)CC1 (stereo not drawn),5.6%,i,-0.1%,11.5%,-3.4%,i
SMILES,HT1080 IDH1KD tx,KB-V1 cytotox,TGFb inhibitor,HT1080NT lethal,HepG2 viability,KB-3-1 cytotox
O=C(NCc1ccco1)c1ccc2c(c1)N(Cc1c(F)cccc1Cl)C(=O)c1ccccc1S2,/,i,?,/,-1.9%,i
FC(F)(F)c1nc(N2CCCC2)ncc1-c1nnnn1-c1ccc(Cl)cc1,?,14.6µM*,?,-20.8%,-28.8%,?
CCOc1cc(-c2noc(N)c2C#N)cc(OCC)c1OCC,5.1%,i,-23.5%,-26.7%,-38.4%,i
Cc1ccc2oc(=O)c3cnn(CC(=O)N4CCN(c5cccc(C(F)(F)F)c5)CC4)c3c2c1,/,i,0.9%,/,-5.2%,i
CCN(CCCN(C)C)c1ccc(/C=C/c2ccnc3ccccc23)cc1,/,?,21.9%,/,-2.3%,i
COC(=O)c1ccc2c(c1)N(CC(=O)Nc1cccc(C(F)(F)F)c1)C(=O)c1ccccc1S2,/,i,0.4%,/,-7.2%,i
CCN(CC)S(=O)(=O)c1cc(NC(=O)CNc2cccc(S(=O)(=O)N3CCCC3)c2)ccc1C,-21.1%,20.6µM*,?,4.61µM*,-11.4%,2.91µM*
CC1(C)C2CCC(CN)C1C2 (stereo not drawn),-0.1%,i,-0.5%,0.8%,-17.0%,i
O=C(Nc1ccc2nc(SCC(=O)N3CCOCC3)sc2c1)c1cccc(Br)c1,/,/,0.0%,/,-39.1%,/
CC(C)CC(N)c1csc(Nc2ccc(C(=O)c3ccccc3)cc2)n1 (stereo not drawn),-21.1%,?,17.8µM*,?,15.8µM*,i
O=C1CS(=O)(=O)C2(C(=O)Nc3ccccc32)N1c1cccc(Cl)c1 (stereo not drawn),/,i,?,/,-34.3%,i
CCc1ccccc1NC(=O)CN1C(=O)C2CCCN2c2ncc(Cl)cc21 (stereo not drawn),4.5%,14.6µM*,1.9%,5.3%,3.2%,i
CC(=O)c1sc(N/N=C2\CC3CCC2(C)C3(C)C)nc1C (stereo not drawn),?,?,6.0%,23.1µM*,-23.3%,i
CC(=O)NC1=NN(C(C)=O)C(C)(c2ccco2)S1 (stereo not drawn),23.1µM*,?,5.5%,?,2.1%,?
COc1ccc2nc(NC(=O)c3ccc(NC(=O)C4CCCO4)cc3)sc2c1 (stereo not drawn),-3.2%,i,-11.4%,0.7%,-30.4%,7.31µM*
Cn1c(=O)c([N+](=O)[O-])c(N2CCSCC2)c2ccccc21,-10.5%,i,-3.4%,-9.5%,-18.3%,i
